# Laboratory results from PubChem BioAssay (Tox21).
# Inconclusive results are not listed. Activity calls are given as the source filed them. Calls follow the shape of the dose curve; as a rule, active = well fitted cell-killing curve with a large enough effect in the repeat runs; inconclusive = weak or mixed curves, or effect the other way; inactive = flat fitted curve, though single readings scatter.
# Experiment: Nuclear factor erythroid 2-related factor 2/antioxidant responsive element (Nrf2/ARE) small molecule agonists: qHTS cell viability counter screen in human keratinocytes (AID 1919968); also: nearly all actives have a fitted effect of over 55% in size
# Conditions: KeratinoSens HaCaT ARE cells viability, CellTiter-Fluor, 24 h; series mostly up to 92.4 µM; activity change, negative = cytotoxicity: at the top concentration
# Text: U.S. Tox21 Program National Center for Advancing Translational Sciences [NCATS] Division of Preclinical Innovation [DPI] U.S. Environmental Protection Agency [EPA] National Institutes of Environmental Health Sciences [NIEHS] National Toxicology Program [NTP] U.S. Food and Drug Administration [FDA] Tox21 Assay Overview: Oxidative stress has been implicated in the pathogenesis of a variety of diseases ranging from cancer to neurodegeneration. The antioxidant response element (ARE) signaling pathway plays an important role in the amelioration of oxidative stress. The KeratinoSens (Givaudan, Switzerland) is an in vitro test method which quantifies luciferase induction as a measure of activation of Keap1-Nrf2-antioxidationt/electrophile response element (ARE) dependant pathway in HaCaT human keratinocytes stably transfected with a selectable plasmid. The KeratinoSens assay is a cell-based assay with a reporter cell line to detect potential skin sensitizers by their ability to induce the Nrf2/ARE-response. The activation of the report gene under culture conditions can be detected by ONE-Glo Luciferase Assay System (Promega, Madison, WI). This cell line has been used to screen the Tox21 10K compound library to identify agonists that induce oxidative stress. The cytotoxicity of the Tox21 compound library against the KS-ARE cell line was tested in parallel by measuring the cell viability using CellTiter- Fluor assay system (Promega, Madison, WI) in the same wells.
# Tox21 Assay Protocol Summary: HaCaT derived cell line KeratinoSens were dispensed at 1,500 cells/5uL/well in 1536-well white wall/solid bottom plates using a Multidrop Combi (ThermoFisher Scientific, Waltham, MA) dispenser. After the assay plates were incubated at 37 C/5% CO2 for 5 h, 23 nL of compounds dissolved in DMSO, positive controls or DMSO only was transferred to the assay plate by a pintool workstation (Kalypsys, San Diego, CA). The plates were incubated at 37 C/5% CO2 for 23 h, followed by addition of 1uL/well of CellTiter-Fluor reagent into the assay plates using a Flying Reagent Dispenser (Aurora Discovery, San Diego, CA) for cell viability readout that measures cytotoxicity. After 1 h incubation at 37 C/5% CO2 the fluorescence intensity was measured using a ViewLux (PerkinElmer, Shelton, CT) plate reader.
# % is scaled to controls: 0 for no effect and ±100 for the full control effect; potency is read from the fitted curve at half-maximal effect.
SMILES,"activity change, negative = cytotoxicity",Potency
CC(C)(Cl)[N+](=O)[O-],4.38% (inactive),–
c1coc(-c2nc3ccccc3[nH]2)c1,0.767% (inactive),–
CCN[C@@H](C)Cc1ccccc1,-0.553% (inactive),–
COc1cc(OC)nc(NC(=O)NS(=O)(=O)c2ncccc2OCC(F)(F)F)n1,-1.89% (inactive),–
COC(=O)/C=C(\C)OP(=O)(OC)OC,8.65% (inactive),–
Clc1ccc(-c2ccc(Cl)c(Cl)c2Cl)c(Cl)c1Cl,–,51.9 µM (active)
COc1ccc(/C(=C/C(=O)N2CCOCC2)c2ccc(Cl)cc2)cc1OC,0.6% (inactive),–
CC[C@H]1C[C@H]2[C@@H]3CCC4=CC(=O)CC[C@@H]4[C@H]3CC[C@]2(C)[C@H]1O,10.2% [at 42.5 µM] (inactive),–
O=C(CBr)OCc1ccccc1,-0.987% (inactive),–
CNC(=O)O/N=C(/CSC)C(C)(C)C,-0.281% (inactive),–
Cc1ccc2cc3c(ccc4ccccc43)c3c2c1CC3,6.74% [at 42.5 µM] (inactive),–
COc1ccc(-c2ccccc2)cc1NNC(=O)OC(C)C,3.54% (inactive),–
CCC(C)Br (stereo not given),-1.3% (inactive),–
CN(C)C1CSSSC1,0.169% (inactive),–
COC(N)=O,-0.411% (inactive),–
Cc1cc(=O)[nH]o1,5.49% (inactive),–
O=C(C(Cl)(Cl)Cl)C(Cl)(Cl)Cl,-3.72% (inactive),–
O.O.O.O.O.O.O.O=S(=O)([O-])[O-].[Co+2],-9.63% (inactive),–
CCN(CC)c1nc(C)cc(OP(=S)(OC)OC)n1,5.42% (inactive),–
NC(=O)CS(=O)C(c1ccccc1)c1ccccc1 (stereo not given),-2.03% [at 42.5 µM] (inactive),–

SMILES,"activity change, negative = cytotoxicity",Potency
CCC1(CC)C(=O)NC(=O)NC1=O,5.25% [at 42.5 µM] (inactive),–
O=[N+]([O-])C(Br)(CO)CO,-5.59% (inactive),–
COP(N)(=S)Oc1ccccc1C(=O)OC(C)C (stereo not given),-4.75% (inactive),–
CC(=O)Nc1ccc2c(c1)Cc1ccccc1-2,-0.781% (inactive),–
CO/N=C(\C(=O)OC)c1ccccc1CO/N=C(\C)c1cccc(C(F)(F)F)c1,13.1% (inactive),–
CC(=O)O.CC(=O)O.CC(=O)O.CC(=O)O.CC(=O)O.CC(=O)O.CC(=O)O.O.O.[Cr].[Cr].[Cr],-2.07% (inactive),–
N#C/C=C/C#N,-1.3% (inactive),–
CC[C@H](O)C(C[C@H](C)N(C)C)(c1ccccc1)c1ccccc1,0.786% (inactive),–
C=COC(C)=O,-5.43% (inactive),–
COC(=O)c1cc(Oc2ccc(Cl)cc2Cl)ccc1[N+](=O)[O-],19.1% (inactive),–
CCCN(CC)CC1COC2(CCC(C(C)(C)C)CC2)O1 (stereo not given),5.21% (inactive),–
COc1cc(CC#N)cc(OC)c1OC,2.74% [at 42.5 µM] (inactive),–
Cc1ccc(N(SC(F)(Cl)Cl)S(=O)(=O)N(C)C)cc1,–,27.3 µM (active)
COc1ccc(OC)c(C=O)c1,-2.02% (inactive),–
CSc1nc(N=[N+]=[N-])nc(NC(C)C)n1,0.566% (inactive),–
C=CC(=O)OCCCCOC(=O)C=C,–,61.1 µM (active)
NNC(=O)c1cccnc1,8.61% (inactive),–
Cn1[nH]nnc1=S,0.366% (inactive),–
C1CCC(C2CCCCC2)CC1,-15.7% (inactive),–
CC#Cc1cc(C)nc(Nc2ccccc2)n1,-0.798% (inactive),–
